Assay results from the supplement of paper PMC7156485.
± gives the standard deviation of the averaged measurements.

Assays:
Conditions in all cases: concentration: 10 µM; 24 h
HCC1569 [1] = test: cell number relative to DMSO (% of DMSO); higher = more cells (less growth inhibition / toxicity)
Outline: (§1)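 HCC1569 and TDF cells were seeded at 800 per well in 384-well plates in RPMI with 10% FBS and treated with compounds at 10 µM for 24 h at 37 °C, in triplicate. After fixation in 3.7% formaldehyde, cells were stained with a rabbit anti-H1.0 antibody, an AlexaFluor 647 secondary and DAPI, and six fields per well were imaged at ×10. H1.0 nuclear intensity or cell number is given as percent of the plate control, using the median of replicates, with HCC1569 values smoothed for positional effects.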

TDF [2] = test: as above
Outline: as §1

TDF [3] = test: H1.0 immunofluorescence intensity relative to DMSO (% of DMSO); higher = stronger H1.0 induction, active = 120 or more
Outline: as §1

HCC1569 [4] = test: H1.0 immunofluorescence intensity relative to DMSO (% of DMSO); higher = stronger H1.0 induction, active = 140 or more
Outline: as §1
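Throughout, for H1.0 immunofluorescence intensity relative to DMSO: TDF is a line of transformed human dermal fibroblasts of mesenchymal origin.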
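Throughout, for cell number relative to DMSO: TDF denotes transformed human dermal fibroblasts of mesenchymal origin.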

Row | SMILES | cell number (HCC1569 [1]) | cell number (TDF [2]) | H1.0 immunofluorescence intensity (TDF [3]) | H1.0 immunofluorescence intensity (HCC1569 [4])
1 | Cl.O=C(NCCCCN1CCN(c2cccc(Cl)c2Cl)CC1)c1ccc2c(c1)Cc1ccccc1-2 | 93.5 | 98.2 | 96.4 (inactive) | 116 (inactive)
2 | CC(C)Cn1c(=O)n(C)c(=O)c2[nH]cnc21 [3-Isobutyl-1-methylxanthine] | 114 | 118 | 90.5 (inactive) | 88.2 (inactive)
3 | NC(C(=O)NC1C(=O)N2C(C(=O)O)=C(Cl)CSC12)c1ccccc1 (stereo unspecified) [Cefaclor] | 101 | 99.5 | 103 (inactive) | 85.8 (inactive)
4 | CC(N)(COP(=O)(O)O)C(=O)O (stereo unspecified) [2-methyl-O-phosphonoserine] | 97.7 | 102 | 96 (inactive) | 102 (inactive)
5 | CCn1cc(C(=O)O)c(=O)c2cc(F)c(N3CCNC(C)C3)c(F)c21.Cl (stereo unspecified) [Lomefloxacin hydrochloride] | 101 | 102 | 92.2 (inactive) | 92.9 (inactive)
6 | NC(=O)N1C(=O)/C(=C(\O)c2cccs2)c2cc(Cl)ccc21 | 101 | 104 | 94.8 (inactive) | 106 (inactive)
7 | CC#CC(=O)Nc1cc2c(Nc3ccc(F)c(Cl)c3)ncnc2cn1 [EGFR/ErbB-2/ErbB-4 Inhibitor] | 87.1 | 78.2 | 104 (inactive) | 113 (inactive)
8 | O=c1cc(-c2ccccc2)oc2cc(O)c(O)cc12 [6,7-Dihydroxyflavone] | 102 | 96.3 | 98.5 (inactive) | 101 (inactive)
9 | O=C(CCCc1ccc(-c2ccccc2F)cc1)Nc1ccc(O)cc1 [MK2a Inhibitor] | 79 | 11.1 | 157 (active) | 129 (inactive)
10 | CC(C)Nc1cccnc1N1CCN(C(=O)c2cc3cc(NS(C)(=O)=O)ccc3[nH]2)CC1.CS(=O)(=O)O [Delavirdine mesylate] | 101 | 102 | 99.1 (inactive) | 110 (inactive)
11 | NCCCCC(NC(CCc1ccccc1)C(=O)O)C(=O)N1CCCC1C(=O)O (stereo unspecified) [Lisinopril] | 105 | 99.8 | 97.2 (inactive) | 98.8 (inactive)
12 | COc1cccc2c1C(=O)c1c(O)c3c(c(O)c1C2=O)CC(O)(C(=O)CO)CC3OC1CC(N)C(O)C(C)O1.Cl (stereo unspecified) [Doxorubicin.HCl] | 59.6 ± 3.9 | 17.1 ± 3.7 | 132 (active) | 1430 (active)
13 | CCC1(C)CC(=O)NC1=O (stereo unspecified) [Ethosuximide] | 102 | 98.8 | 94.1 (inactive) | 88 (inactive)
14 | O=C(O)C=Cc1ccc(Cn2ccnc2)cc1 [Ozagrel] | 100 | 101 | 93.8 (inactive) | 104 (inactive)
15 | CC(C)(Sc1ccc(CCN(CCCCC2CCCCC2)C(=O)NC2CCCCC2)cc1)C(=O)O | 101 | 107 | 95.7 (inactive) | 87.6 (inactive)
16 | NC1CONC1=O (racemic) [DL-Cycloserine] | 101 | 96.8 | 92 (inactive) | 92.3 (inactive)
17 | NS(=O)(=O)Cc1noc2ccccc12 [Zonisamide] | 101 | 94.5 | 96 (inactive) | 90.5 (inactive)
18 | CNCCCC1c2ccccc2C=Cc2ccccc21.Cl [Protriptyline hydrochloride] | 92.7 | 99.5 | 109 (inactive) | 117 (inactive)
19 | O=C1Nc2ccc(Br)cc2C1=Cc1cc2c([nH]1)CCCC2 [VEGF Receptor 2 Kinase Inhibitor II] | 94 | 114 | 76.2 (inactive) | 190 (active)
20 | OC1C(O)C(O)C(O)C(O)C1O (stereo unspecified) [1,2,3,4,5,6-cyclohexanehexol] | 102 ± 3 | 104 ± 7.5 | 96.9 (inactive) | 92.9 (inactive)
21 | O=c1c2ccccc2nc2n1CCc1c-2[nH]c2ccccc12 [Rutaecarpine] | 102 ± 6.6 | 103.4 ± 0.87 | 94.9 (inactive) | 102 (inactive)
22 | CCOc1nc(NC(=O)Cc2cc(OC)ccc2OC)cc(N)c1C#N [JNK Inhibitor VIII] | 97.9 | 104 | 92.7 (inactive) | 120 (inactive)
23 | COc1ccc(/C=C\c2cc(OC)c(OC)c(OC)c2)cc1OP(=O)([O-])[O-].[Na+].[Na+] | 57.8 | 10.1 | 197 (active) | 140 (inactive)
24 | CCCCCCCCC=CCCCCCCCCCCCCC(=O)O [14(Z)-Tricosenoic acid] | 100 | 106 | 100 (inactive) | 101 (inactive)
